The list shows a part of the results. Unmarked numbers belong to inactive results. The source made the active and inactive calls. Cut-off read from the data, not from the text of the source: active = inhibition mostly above about 35% (no sharp cut-off); inactive = mostly below about 32%.
These compounds were tested against Sentrin-specific protease 1 (Homo sapiens) (UniProt Q9P0U3) (assay: human SENP1 catalytic domain inhibitors, confirmation, biochemical, FRET endpoint, single concentration (AID 651678;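 note: 0% = enzyme with DMSO and 100% = no enzyme control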)). Conditions: recombinant SENP1, CyPet-SUMO1-YPet FRET cleavage; at 10 µM; stronger effect = higher value.
Chain of Sentrin-specific protease 1 (Homo sapiens) (Q9P0U3 419-644 limits assumed): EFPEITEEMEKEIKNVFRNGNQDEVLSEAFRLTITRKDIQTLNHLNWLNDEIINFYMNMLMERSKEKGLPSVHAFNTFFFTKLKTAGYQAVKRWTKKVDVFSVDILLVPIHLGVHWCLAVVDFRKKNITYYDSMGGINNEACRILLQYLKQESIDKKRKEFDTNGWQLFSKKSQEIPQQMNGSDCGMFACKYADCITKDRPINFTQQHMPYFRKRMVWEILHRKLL

| Compound | inhibition |
| --- | --- |
| COc1ccc(N2C(=O)C3C(C2=O)C(C(=O)c2ccccc2)N2CCCC32)cc1 (stereo unspecified) | 36.9% (active) |
| CCCCCn1nnnc1-c1nc2cc3ccccc3cc2[nH]c1=O | 84.5% (active) |
| Fc1cccc(Cc2c(-c3cccc(Cl)c3)nc3ccc(Br)cn23)c1 | 4.53% |
| O=C1C=C(c2cccc(Cl)c2O)C[C@@H](c2ccc(F)cc2)C1 | 94.1% (active) |
| CC(=O)c1cccc(-c2cnc3c(NC=O)cc(-c4ccc(N(C)C)cc4)cn23)c1 | 57.9% (active) |
| O=C(CCN1C(=O)/C(=C/c2cccs2)SC1=S)NNC(=O)c1cccc(O)c1 | 66.9% (active) |
| c1coc(-c2nc3nc4ccccc4n3nc2-c2ccco2)c1 | 19.4% |
| Cc1ccc2c(c1)nnc1nnc(SCC(=O)O)n12 | 71.8% (active) |
| N/C(=N\OC(=O)N1c2ccccc2Sc2ccccc21)c1ccc(Br)cc1 | -2.12% |
| Cc1ccc(C(=O)N/N=C\c2cc(Br)c(Br)o2)cn1 | 11.3% |
| CCN(CC)S(=O)(=O)c1cc([N+](=O)[O-])ccc1N=Nc1c(O)n(C)c2ccccc12 | 10.5% |
| COc1ccc(OC)c(C2C3=C(N=c4s/c(=C\c5cccc(O)c5)c(=O)n42)c2ccccc2CC3)c1 (stereo unspecified) | 35.7% |
| O=C(NC(=O)c1ccccc1)Nc1ccccc1O | 0.15% |
| Cn1c(-c2sc3cc(C(F)(F)F)cnc3c2-c2ccccc2)n[nH]c1=S | -1.85% |
| COc1cc(/C=C2\CCCc3c2nc2ccccc2c3C(=O)O)cc(Cl)c1O | 97.5% (active) |
| Cc1cccc(C)c1Nc1c(-c2ccccc2O)nc2ncccn12 | 16.2% |
| Cc1cc(C(=O)N/N=C/c2ccc(N3CCOCC3)cc2)c(C)o1 | 29.1% |
| O=C1CC[C@@H]2CC3(C[C@@H]4CCN1[C@H]24)Nc1cc([N+](=O)[O-])ccc1NC3=NC1CCCCC1 (stereo partly specified) | 21.6% |
| O=C1/C(=C/c2coc3ccc(O)cc3c2=O)SC(=S)N1c1ccccc1 | 3.85% |
| O=[N+]([O-])c1ccc(N=NNc2ccc([N+](=O)[O-])cc2)cc1 | 20.1% |
| CCOC(=O)C1CCN(c2ncnc3c2c(-c2ccccc2)cn3-c2ccc(C)cc2)CC1 | 6.42% |

Source: PubChem BioAssay AID651678 (Sanford-Burnham Center for Chemical Genomics, 2012)
